Laboratory results published in PubChem BioAssay (Tox21).
Where “and” joins values, the source holds several entries; their conditions need not be identical. Equal values may be shown once. Records with an inconclusive call do not appear. A call without a number means that no potency is given here. Some compounds were tested as several samples or in several runs, with calls that do not always agree. Calls of active or inactive are those of the source. Unless noted, the call rests on the fitted dose curve; in most records, active means well fitted curve in the direction sought with a large enough effect in the repeat runs; inconclusive means weak or mixed curves; inactive means no such curve, though single readings can be large; an effect the other way counts as inactive or inconclusive.

Biological target: Nuclear receptor subfamily 1 group I member 3 (Homo sapiens) (UniProt Q14994)
Assay: qHTS assay to identify small molecule antagonists of the constitutive androstane receptor (CAR) signaling pathway (AID 1224838);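 further: HepG2 cells stably expressing hCAR with CYP2B6 luciferase reporter stimulated by CITCO; nearly all actives have a fitted effect of over 40% in size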
Conditions: HepG2-CYP2B6-hCAR luciferase, CITCO-stimulated, 24 h; series mostly up to 92.4 µM
Outline: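 Cell line: HepG2 double-stable for hCAR and CYP2B6-2.2kb reporter. Agonist: CITCO, 50 nM final. Compounds: 15 concentrations, 24 h, 37 C. Detection: ONE-Glo luminescence.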
Potency means the concentration at half of the fitted maximal effect.

Chain of Nuclear receptor subfamily 1 group I member 3 (Homo sapiens) (Q14994 whole entry, looked up): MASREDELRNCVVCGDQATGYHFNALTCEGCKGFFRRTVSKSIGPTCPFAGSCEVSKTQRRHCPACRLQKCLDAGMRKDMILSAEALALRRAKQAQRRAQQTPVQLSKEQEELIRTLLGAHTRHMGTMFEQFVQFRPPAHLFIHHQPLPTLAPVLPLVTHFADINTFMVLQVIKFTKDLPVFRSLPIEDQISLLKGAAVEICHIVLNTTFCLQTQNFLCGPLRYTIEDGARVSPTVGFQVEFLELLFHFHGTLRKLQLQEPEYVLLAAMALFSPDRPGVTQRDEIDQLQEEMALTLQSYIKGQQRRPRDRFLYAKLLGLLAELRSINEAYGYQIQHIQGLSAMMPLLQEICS

Row | Structure (SMILES) | Potency
1 | Oc1ccc(Cl)cc1 | inactive
2 | Cc1ccccc1N | inactive
3 | COP(=S)(OC)Oc1ccc(SC)c(C)c1 | inactive
4 | Cc1cccc(N)c1 | inactive
5 | CCOP(=S)(OCC)Oc1cc(C)nc(C(C)C)n1 | inactive
6 | Sc1ccccc1 | 62 µM (active) and inactive
7 | Nc1ccc([As](=O)(O)O)cc1 | inactive
8 | c1ccc2c(c1)CCCC2 | inactive
9 | O=C(O)C(Br)Br | inactive
10 | C=CC(=O)OCC(CC)CCCC (stereo not drawn) | inactive
11 | CC12CC1(C)C(=O)N(c1cc(Cl)cc(Cl)c1)C2=O (stereo not drawn) | inactive
12 | Nc1cccc(Cl)c1 | inactive
13 | NNc1ccccc1 | inactive
14 | OCc1ccco1 | inactive
15 | CC(=O)/C=C/c1ccccc1 | inactive
16 | CC(C)CCCCCCOC(=O)c1ccccc1C(=O)OCCCCCCC(C)C | inactive
17 | O=C(O)C1C(C(=O)O)C2(Cl)C(Cl)=C(Cl)C1(Cl)C2(Cl)Cl (stereo not drawn) | inactive
18 | C[C@]12CC[C@H](O)CC1=CC[C@@H]1[C@@H]2CC[C@]2(C)C(=O)CC[C@@H]12 | inactive
19 | O=C(O)COc1ccccc1 | inactive

Biological target: Nuclear receptor subfamily 1 group I member 3 (Homo sapiens) (UniProt Q14994)
Assay: qHTS assay to identify small molecule agonists of the constitutive androstane receptor (CAR) signaling pathway (AID 1224839); further: nearly all actives have a fitted effect of over 15% in size
Conditions: HepG2 hCAR CYP2B6-luciferase, agonist mode, 24 h; series mostly up to 92.4 µM
Outline: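 Cells were plated and incubated 4 hrs, then dosed with compounds at 15 concentrations. PK11195 was added to 0.75 uM final. After 24 hrs at 37 C, luciferase luminescence was measured.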

Row | Structure (SMILES) | Potency
20 | Oc1ccc(Cl)cc1 | inactive
21 | Cc1ccccc1N | inactive
22 | COP(=S)(OC)Oc1ccc(SC)c(C)c1 | 60.4 µM (active) and 54.5 µM (active) and 23.7 µM (active)
23 | Cc1cccc(N)c1 | inactive
24 | CCOP(=S)(OCC)Oc1cc(C)nc(C(C)C)n1 | inactive
25 | Sc1ccccc1 | inactive
26 | Nc1ccc([As](=O)(O)O)cc1 | inactive
27 | c1ccc2c(c1)CCCC2 | inactive
28 | O=C(O)C(Br)Br | inactive
29 | C=CC(=O)OCC(CC)CCCC (stereo not drawn) | inactive
30 | CC12CC1(C)C(=O)N(c1cc(Cl)cc(Cl)c1)C2=O (stereo not drawn) | inactive
31 | Nc1cccc(Cl)c1 | inactive
32 | NNc1ccccc1 | 48 µM (active) and 68.5 µM (active)
33 | OCc1ccco1 | inactive
34 | CC(=O)/C=C/c1ccccc1 | inactive
35 | CC(C)CCCCCCOC(=O)c1ccccc1C(=O)OCCCCCCC(C)C | inactive
36 | O=C(O)C1C(C(=O)O)C2(Cl)C(Cl)=C(Cl)C1(Cl)C2(Cl)Cl (stereo not drawn) | inactive
37 | C[C@]12CC[C@H](O)CC1=CC[C@@H]1[C@@H]2CC[C@]2(C)C(=O)CC[C@@H]12 | inactive
38 | O=C(O)COc1ccccc1 | inactive

Test system: not listed separately
Assay: qHTS assay to identify small molecule antagonists of the estrogen related receptor signaling pathway with the pleiotropic PPARgamma coactivator (PGC) from Tox21 10K library - cell viability counter screen (AID 1224840; active means well fitted cell-killing curve with a large enough effect in the repeat runs, not every such curve was filed as active; further: nearly all actives have a fitted effect of over 40% in size)
Conditions: PGC/ERR reporter cells viability, CellTiter-Fluor, 17.5 h; series mostly up to 92.4 µM
Outline: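 Following seeding of 2,000 PGC/ERR cells/well and 6 hours' incubation, test compounds were delivered in DMSO. The plates then sat 17.5 hours at 37 C before a fluorogenic live-cell protease reagent (CellTiter-Fluor) was read after 30 min.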

Row | Structure (SMILES) | Potency
39 | COP(=S)(OC)SCN1C(=O)c2ccccc2C1=O | inactive
40 | Oc1ccc(Cl)cc1 | inactive
41 | Cc1ccccc1N | inactive
42 | C=C(C)C(=O)OCC(CC)CCCC (stereo not drawn) | 39.3 µM (active) and inactive
43 | COP(=S)(OC)Oc1ccc(SC)c(C)c1 | inactive
44 | Cc1cccc(N)c1 | inactive
45 | CCOP(=S)(OCC)Oc1cc(C)nc(C(C)C)n1 | inactive
46 | Sc1ccccc1 | inactive
47 | Nc1ccc([As](=O)(O)O)cc1 | inactive
48 | c1ccc2c(c1)CCCC2 | inactive
49 | O=C(O)C(Br)Br | inactive
50 | C=CC(=O)OCC(CC)CCCC (stereo not drawn) | inactive
51 | CC12CC1(C)C(=O)N(c1cc(Cl)cc(Cl)c1)C2=O (stereo not drawn) | inactive
52 | Nc1cccc(Cl)c1 | inactive
53 | Cc1cccc(C)c1N | inactive
54 | NNc1ccccc1 | inactive

Row | Structure (SMILES) | Potency
55 | CCCOC(=O)c1ccccc1C(=O)OCCC | inactive
56 | OCc1ccco1 | inactive
57 | O=C(O)CCCc1ccc(N(CCCl)CCCl)cc1 | inactive
58 | CC(=O)C1CCOC1=O (stereo not drawn) | inactive
59 | CC(=O)/C=C/c1ccccc1 | inactive
60 | CC(C)CCCCCCOC(=O)c1ccccc1C(=O)OCCCCCCC(C)C | inactive
61 | O=C(O)C1C(C(=O)O)C2(Cl)C(Cl)=C(Cl)C1(Cl)C2(Cl)Cl (stereo not drawn) | inactive
62 | CC(C)(C)C(=O)CCl | inactive
63 | C[C@]12CC[C@H](O)CC1=CC[C@@H]1[C@@H]2CC[C@]2(C)C(=O)CC[C@@H]12 | inactive
64 | O=C(O)COc1ccccc1 | inactive
65 | O=[N+]([O-])c1cc([As](=O)(O)O)ccc1O | inactive
66 | O=C(O)c1cc(Oc2ccc(C(F)(F)F)cc2Cl)ccc1[N+](=O)[O-] | inactive
67 | CCNc1nc(Cl)nc(NC(C)C)n1 | inactive
68 | O=S(=O)(O)OOS(=O)(=O)O | inactive
69 | O=[N+]([O-])c1ccc(Cl)cc1 | inactive

Test system: not listed separately
Assay: qHTS assay to identify small molecule antagonists of the estrogen related receptor signaling pathway with the pleiotropic PPARgamma coactivator (PGC) from Tox21 10K library (AID 1224841; call rule not given here; further: actives are mostly falling curves and most rising ones were filed inactive; nearly all actives have a fitted effect of over 50% in size)
Conditions: PGC/ERR reporter cell line, ONE-Glo luciferase, 18 h; series mostly up to 92.4 µM
Outline: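 qHTS antagonist format: PGC/ERR cells, 2k/well, compound in DMSO by pin transfer after 6 h attachment, 18 h treatment at 37 C, One-Glo luminescence read at 30 min.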

Row | Structure (SMILES) | Potency
70 | C=C(C)C(=O)OCC(CC)CCCC (stereo not drawn) | 31.2 µM (active) and inactive
71 | Cc1cccc(N)c1 | inactive
72 | C=CC(=O)OCC(CC)CCCC (stereo not drawn) | inactive
73 | Nc1cccc(Cl)c1 | inactive
74 | OCc1ccco1 | inactive
75 | CC(C)(C)C(=O)CCl | inactive
76 | O=[N+]([O-])c1cc([As](=O)(O)O)ccc1O | inactive
77 | O=C(O)c1cc(Oc2ccc(C(F)(F)F)cc2Cl)ccc1[N+](=O)[O-] | inactive and 68.9 µM (active)
78 | CCNc1nc(Cl)nc(NC(C)C)n1 | inactive

Biological target: Thyrotropin receptor (Homo sapiens) (UniProt P16473)
Assay: qHTS assay to identify small molecule agonists of the thyroid stimulating hormone receptor (TSHR) signaling pathway (AID 1224843; calls by dose curve; further: nearly all actives have a fitted effect of over 45% in size)
Conditions: TSHR-HEK293 cells, cAMP HTRF, agonist mode, 30 min; series mostly up to 92.4 µM
Outline: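 HEK293 cells stably bearing the thyrotropin receptor were plated at 800 cells/well and challenged with compound (30 min, RT). Accumulated cAMP was quantified via cAMP-d2 competing for cryptate-tagged antibody.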

Chain of Thyrotropin receptor (Homo sapiens) (P16473 whole entry, looked up): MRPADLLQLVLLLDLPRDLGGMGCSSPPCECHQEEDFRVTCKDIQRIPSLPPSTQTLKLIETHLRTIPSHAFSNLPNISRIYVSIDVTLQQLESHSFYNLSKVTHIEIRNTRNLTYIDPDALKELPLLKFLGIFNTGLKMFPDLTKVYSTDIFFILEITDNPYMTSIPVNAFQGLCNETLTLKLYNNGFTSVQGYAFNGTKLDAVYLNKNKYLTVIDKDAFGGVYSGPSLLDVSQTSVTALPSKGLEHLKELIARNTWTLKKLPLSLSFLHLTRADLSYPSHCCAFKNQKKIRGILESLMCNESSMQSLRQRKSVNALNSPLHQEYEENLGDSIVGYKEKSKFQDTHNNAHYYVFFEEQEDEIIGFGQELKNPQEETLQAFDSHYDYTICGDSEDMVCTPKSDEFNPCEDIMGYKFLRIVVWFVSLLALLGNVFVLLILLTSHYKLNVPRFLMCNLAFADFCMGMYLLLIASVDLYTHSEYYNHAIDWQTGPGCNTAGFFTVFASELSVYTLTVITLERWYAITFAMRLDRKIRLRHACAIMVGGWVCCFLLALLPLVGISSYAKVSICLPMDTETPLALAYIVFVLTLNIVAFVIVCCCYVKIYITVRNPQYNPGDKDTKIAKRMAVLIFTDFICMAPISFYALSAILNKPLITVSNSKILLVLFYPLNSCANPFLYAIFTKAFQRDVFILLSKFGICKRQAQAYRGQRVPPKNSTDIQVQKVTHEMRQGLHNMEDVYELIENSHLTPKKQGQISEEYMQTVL

Row | Structure (SMILES) | Potency
79 | COP(=S)(OC)SCN1C(=O)c2ccccc2C1=O | inactive
80 | Oc1ccc(Cl)cc1 | inactive
81 | Cc1ccccc1N | 1.08 µM (active) and inactive
82 | C=C(C)C(=O)OCC(CC)CCCC (stereo not drawn) | inactive
83 | CCOP(=S)(OCC)Oc1cc(C)nc(C(C)C)n1 | inactive
84 | Sc1ccccc1 | inactive
85 | Nc1ccc([As](=O)(O)O)cc1 | inactive
86 | c1ccc2c(c1)CCCC2 | inactive
87 | C=CC(=O)OCC(CC)CCCC (stereo not drawn) | inactive
88 | Nc1cccc(Cl)c1 | inactive
89 | Cc1cccc(C)c1N | inactive
90 | NNc1ccccc1 | inactive
91 | OCc1ccco1 | inactive
92 | O=C(O)CCCc1ccc(N(CCCl)CCCl)cc1 | inactive
93 | CC(=O)C1CCOC1=O (stereo not drawn) | inactive
94 | CC(=O)/C=C/c1ccccc1 | inactive
95 | CC(C)CCCCCCOC(=O)c1ccccc1C(=O)OCCCCCCC(C)C | inactive
96 | O=C(O)C1C(C(=O)O)C2(Cl)C(Cl)=C(Cl)C1(Cl)C2(Cl)Cl (stereo not drawn) | inactive
97 | CC(C)(C)C(=O)CCl | inactive
98 | C[C@]12CC[C@H](O)CC1=CC[C@@H]1[C@@H]2CC[C@]2(C)C(=O)CC[C@@H]12 | inactive
99 | O=C(O)COc1ccccc1 | inactive
100 | O=[N+]([O-])c1cc([As](=O)(O)O)ccc1O | inactive
101 | O=C(O)c1cc(Oc2ccc(C(F)(F)F)cc2Cl)ccc1[N+](=O)[O-] | inactive
102 | CCNc1nc(Cl)nc(NC(C)C)n1 | inactive
103 | O=[N+]([O-])c1ccc(Cl)cc1 | inactive
